Records with an inconclusive call do not appear. Active and inactive are the calls of the source. Calls come from the whole dose curve; as a rule, active = well fitted curve in the direction sought with a large enough effect; inconclusive = small, poorly fitted or top-dose-only effect, or another doubt; inactive = no such curve, though single readings can be large; an effect the other way counts as inactive or inconclusive.
Assays:
[1] = MultiTox-Fluor Cytotoxicity Assay - LYMP1-001 - Dead Cells (AID 946)
In short: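 AC50 from Hill fit of concentration-response; data normalized to DMSO (basal) and 15 uM tetraoctylammonium bromide (100%). LYMP1-001 lymphoblastoid cells, 2500/well, 16 hr compound at 37 C; dead-cell protease fluorescence, Ex/Em 485/520.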

[2] = MultiTox-Fluor Cytotoxicity Assay - LYMP1-001 - Live Cells (AID 947)
[3] = Cell Viability - LYMP1-002 - Assay at 16 hr (AID 948)
In short: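 Seed 2500 LYMP1-002 cells per well in complete medium and hold 5 hr at 37 C. Add compound across a concentration series and incubate 16 hr at 37 C. Add CellTiter-Glo, wait 30 min at room temperature, read luminescence.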

[4] = MultiTox-Fluor Cytotoxicity Assay - LYMP1-002 - Live Cells (AID 955);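 note: cells exposed to compound for 16 hours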
In short: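 Human lymphoblastoid LYMP1-002 cells, 2500/well, treated 16 h at 37 C in complete medium. Live-cell protease activity via GF-AFC fluorescence (Ex/Em 405/510) after 60 min reagent incubation; AC50 from Hill fits.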

[5] = MultiTox-Fluor Cytotoxicity Assay - LYMP1-003 - Dead Cells (AID 961); note: nearly all actives have a fitted effect of over 70% in size
In short: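 Human lymphoblastoid LYMP1-003 cells (2500/well) were treated with compounds for 16 hr at 37 C in complete medium. Dead-cell protease release was read by bis-AAF-R110 fluorescence (Ex/Em 485/520). AC50 came from Hill fits, normalized to DMSO and 15 uM tetraoctylammonium bromide.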

[6] = MultiTox-Fluor Cytotoxicity Assay - LYMP1-003 - Live Cells (AID 962);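 note: cells exposed to compound for 16 hours at 37 °C; cytotoxic hits lower the live-cell protease signal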
In short: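 LYMP1-003 lymphoblastoid cells, 2500/well in complete medium, treated 16 h at 37 C; live-cell protease cleavage of GF-AFC read by fluorescence (Ex/Em 405/510) after 60 min reagent; AC50 from Hill fits of concentration-response.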

[7] = Cell Viability - LYMP1-003 - Assay at 40 hr (AID 964); note: series mostly up to about 92 µM; nearly all actives have a fitted effect of over 60% in size
In short: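 LYMP1-003 human lymphoblastoid cells, 2500/well, preincubated 5 h at 37 C, then treated with compound for 40 h at 37 C. Intracellular ATP read by CellTiter-Glo luminescence after 30 min at room temperature; AC50 from Hill-equation fits.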

[8] = Cell Viability - LYMP2-003 (AID 965);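 note: cells exposed to compounds for 24 h before reading; nearly all actives have a fitted effect of over 50% in size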
In short: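 Seed 2500 lymphoblastoid cells/well; incubate 5 hr, 37 C; add compounds; incubate 24 hr, 37 C; add CellTiter-Glo, 30 min RT; read luminescence. AC50 from Hill fit.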

[9] = Cell Viability - LYMP2-004 (AID 966); note: nearly all actives have a fitted effect of over 65% in size
In short: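 Lymphoblastoid LYMP2-004 cells, 2500 per well, were preincubated for 5 hr and then treated with compound for 24 h at 37 C in complete medium. Viability was read as cellular ATP by CellTiter-Glo luminescence, and AC50 values were taken from Hill fits to concentration-response data.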

[10] = Cell Viability - LYMP2-005 (AID 967); note: series mostly up to about 92 µM
In short: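 Acute cytotoxicity is scored as a concentration-dependent drop in intracellular ATP in human lymphoblastoid LYMP2-005 cells after 24 h compound treatment. ATP is quantified by luciferase luminescence, and AC50 is derived by Hill-equation modelling.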

[11] = Cell Viability - LYMP2-009 (AID 968); note: series mostly up to about 92 µM; nearly all actives have a fitted effect of over 55% in size
[12] = Cell Viability - LYMP2-011 (AID 969); note: nearly all actives have a fitted effect of over 60% in size
In short: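 2500 cells/well in complete medium, compound-treated 24 h at 37 C. Viability read as intracellular ATP by CellTiter-Glo luminescence after 30 min at room temperature. AC50 from Hill fits of qHTS concentration-response data.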

[13] = Cell Viability - LYMP2-013 (AID 970); note: series mostly up to about 92 µM; nearly all actives have a fitted effect of over 55% in size
In short: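 Human lymphoblastoid LYMP2-013 cells, 2500/well, treated 24 h at 37 C in complete medium; viability as intracellular ATP by CellTiter-Glo luminescence after 30 min. AC50 from Hill fits of qHTS concentration-response.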

[14] = Cell Viability - LYMP2-015 (AID 971); note: nearly all actives have a fitted effect of over 55% in size
In short: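 LYMP2-015 human lymphoblastoid cells (2500/well) in complete medium, compound-treated 24 h at 37 C; viability read as cellular ATP by CellTiter-Glo luminescence after 30 min at room temperature. AC50 from Hill-equation fits of qHTS concentration-response data.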

[15] = Cell Viability - LYMP2-017 (AID 972); note: series mostly up to about 92 µM; nearly all actives have a fitted effect of over 55% in size
In short: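 LYMP2-017 human lymphoblastoid cells (2500/well) settled 5 hr at 37 C, then exposed to compound 24 hr at 37 C in complete medium. Viability taken as intracellular ATP by CellTiter-Glo luminescence after 30 min at RT; AC50 from Hill fits.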

[16] = Cell Viability - LYMP2-023 (AID 975)
In short: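 LYMP2-023 human lymphoblastoid cells, 2500/well, preincubated 5 hr at 37 C, then compound-treated 24 hr at 37 C in complete medium. CellTiter-Glo luminescence (ATP) after 30 min at room temperature; AC50 from Hill-equation fits; tetraoctylammonium bromide positive control.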

[17] = Cell Viability - LYMP2-025 (AID 976); note: series mostly up to about 92 µM
In short: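 Human lymphoblastoid LYMP2-025 cells, 2500/well, exposed 24 h at 37 C in complete medium in 1536-well qHTS. Viability as cellular ATP by CellTiter-Glo luminescence; AC50 from Hill fits of concentration-response data.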

[18] = Cell Viability - LYMP2-002 (AID 977); note: series mostly up to about 92 µM
In short: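 Luminescent ATP readout (CellTiter-Glo, 30 min room temperature) after 24 h compound exposure at 37 C of a human lymphoblastoid line, 2500 cells/well. AC50 values derived by standard Hill fitting of qHTS concentration-response data.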

[19] = Cell Viability - LYMP2-007 (AID 979);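 note: cells exposed to compound for 24 h before reading; nearly all actives have a fitted effect of over 60% in size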
In short: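 Human lymphoblastoid LYMP2-007 cells (2500/well) preincubated 5 h at 37 C, then treated 24 h at 37 C in complete medium. Viability by CellTiter-Glo ATP luminescence after 30 min at room temperature; AC50 from Hill fits.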

[20] = qHTS assay for cell viability of the p53RE-bla HCT-116 cell line (AID 743292); note: nearly all actives have a fitted effect of over 55% in size
In short: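 Viability of compound-treated p53RE-bla HCT-116 cells is taken from ATP-dependent luciferase luminescence. Treatment lasts 16 h at 37 C after a 5 h settling period; detection follows 30 min at room temperature.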

Measured: Potency

O=C(O)c1cc(N=Nc2ccc([N+](=O)[O-])cc2)ccc1O
inactive: [1] | [2] | [3] | [4] | [5] | [6] | [7] | [8] | [9] | [10] | [11] | [12] | [13] | [14] | [15] | [16] | [17] | [18] | [19] | [20]
